# Screening results deposited in PubChem BioAssay by National Center for Advancing Translational Sciences (NCATS).
# Hits are enriched below; roughly 10% of the tested compounds scored in any of these assays.
# G9a inh – blocks human histone lysine methyltransferase G9a. Potency, µM (highest dose often 102 µM), inactives show at the highest dose activity, negative = inhibition, actives largely listed as inhibitors. AID 504332. actives 8.8% (n = 350,000). G9a H3K9 monomethylation, AlphaScreen, 2 h. Q96KQ7; also: % is scaled to controls: 0 for no effect and ±100 for the full control effect; nearly all actives have a fitted effect of over 75% in size
#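 Readings reflect AlphaScreen signal from monomethyl-H3K9 antibody detection. HMT at 20 nM; substrate b-H3K9 500 nM; cofactor SAM 20 uM; 2 h RT reaction; compounds tested as titrations in qHTS with 15 min preincubation.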
# GLS inh – blocks human kidney-isoform glutaminase activity; GLS enzymatic activity, qHTS titration; Potency, µM (doses to about 45.5 µM), for inactives: at the top dose activity change, negative = inhibition, most hits filed as inhibitors; actives 0.21% (n = 410,000); AID 624170; also: % is scaled to controls: 0 for no effect and ±100 for the full control effect
#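 Coupled fluorescence readout: glutamate oxidase/HRP/Amplex Red detect glutamate formed by hKGA from L-glutamine (1 mM solution added). Buffer 45 mM KH2PO4 pH 8.2, 0.02% Tween-20; reads at t0 and 30 min RT.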
# L3MBTL1 inh – blocks human L3MBTL1; Q9Y468; AlphaScreen L3MBTL1–H3K9me1 peptide binding; Potency, µM (top dose mostly 57.1 µM), inactives show at the highest dose activity, negative = inhibition, usual class: inhibitors; actives 0.66% (n = 230,000); AID 485360; also: % is scaled to controls: 0 for no effect and ±100 for the full control effect; nearly all actives have a fitted effect of over 60% in size
#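 Displacement of a biotinylated histone H3(1-15) peptide monomethylated at Lys9 (75 nM) from L3MBTL1 (50 nM) was measured by AlphaScreen after a 30 min room-temperature compound incubation; cefsulodin titration served as intraplate control.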
# JMJD2A Tudor inh – JMJD2A Tudor domain (human) inhibition. O75164. AlphaScreen JMJD2A-Tudor / H3K4me3 peptide binding. Potency, µM (series often up to 114 µM), for the others: at the top dose activity change, negative = inhibition, usual class: inhibitors. actives 4.4% (n = 390,000). AID 504339; also: % is scaled to controls: 0 for no effect and ±100 for the full control effect; nearly all actives have a fitted effect of over 50% in size
# HP1b binding inh – inhibitors of HP1-beta chromodomain binding to methylated histone tails; AlphaScreen HP1-beta / biotin-H3K9me3 peptide binding; Potency, µM (titrated, usually from 114 µM), without a hit: top-dose activity change, negative = inhibition, hits mostly inhibitors; actives 0.56% (n = 390,000); AID 540317; also: nearly all actives have a fitted effect of over 70% in size
#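 Compound inhibition of the preformed complex between 50 nM HP1-beta and 50 nM biotinylated H3K9me3 peptide was read by AlphaScreen. Buffer was PBS pH 7.4 with 0.01% Tween-20. Incubations ran 30 min at room temperature, with 10 ug/mL donor/acceptor beads.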
# BAZ2B inh – BAZ2B (human) inhibition; AlphaScreen BAZ2B-H3K14Ac peptide displacement; actives 4.4% (n = 360,000); Q9UIF8; Potency, µM (highest dose often 114 µM), for inactives: top-dose activity change, negative = inhibition, actives largely listed as inhibitors; also: % is scaled to controls: 0 for no effect and ±100 for the full control effect; nearly all actives have a fitted effect of over 60% in size
#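 BAZ2B 50 nM plus b-H3(5-23)K14Ac 50 nM, PBS pH 7.4/0.01% Tween-20, 30 min RT; compound added (max 110 uM), 30 min RT; streptavidin donor/Ni-chelate acceptor beads 10 ug/mL final, 20 min dark; AlphaScreen read.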
# An asterisk follows results filed as active; ? = inconclusive; · = no result shown; ! = not confirmed by another sample; [ ] = remark or other dose. Calls follow the shape of the dose curve; as a rule, active = well fitted curve in the direction sought with a large enough effect; inconclusive = small, poorly fitted or top-dose-only effect, or another doubt; inactive = no such curve, though single readings can be large; an effect the other way counts as inactive or inconclusive. Potency is read from the fitted curve at half-maximal effect.
SMILES,G9a inh,GLS inh,L3MBTL1 inh,JMJD2A Tudor inh,HP1b binding inh,BAZ2B inh
FC(F)(F)c1cnc(C(c2ccccn2)c2ncn[nH]2)c(Cl)c1 (stereo not given),44%,-8%,8.9µM*,16µM*,28%,2.5µM*
CC(=O)Nc1ccc(NS(=O)(=O)c2ccc3c(c2)n(C)c(=O)n3C)cc1,3%,-10%,5%,-8%,49%,79µM*
COc1ccccc1NS(=O)(=O)c1cc(NC(=O)c2ccncc2)ccc1N1CCCC1,7.9µM*,?,-17%,-36%,?,·
COc1cc(/C=C2\C(=O)NN(c3ccccc3)C2=O)ccc1OCC(N)=O,50µM*,·,5%,·,·,4%
N#Cc1c(N)sc(=S)c2c1CCCCC2,4.5µM*,32%,?,45µM*,-49%,50µM*
O=C(/C=C/c1cccs1)NC(=S)NNC(=O)c1ccccc1O,10µM*,-4%,35µM*,79µM*,6%,?
COc1ccc(CCN(Cc2cc3ccc(C)cc3n3nnnc23)C(C)=O)cc1OC,-15%,-17%,·,11µM*,-7%,5%
CC(C)Oc1ccc(C(=O)N(Cc2ccc(N(C)C)cc2)C2CCS(=O)(=O)C2)cc1 (stereo not given),?,41%,·,-35%,7%,-34%
O=C1Nc2ccc(I)cc2/C1=C/c1cc(Br)c(O)c(Br)c1,21µM*,·,·,·,·,·
CC1=C(C(=O)Nc2ccc(F)cc2F)C2(CCN(C(C)C)CC2)OC1=O,6%[59 µM],-15%,·,3%,16%,-1%
COc1ccccc1-c1sc2cc3c(cc2c1-c1ccc2c(c1)OCO2)OCO3,8%[0.501 µM],-6%,0%,-35%,38%,79µM*
COc1ccc(OC)c(CN2CCN(Cc3cc(OC)c(OC)c(OC)c3)CC2)c1,-9%[0.501 µM],-4%,1%[2.29 µM],22µM*,?,79µM*
Cc1c(C(=O)Nc2ccc(F)c(C(F)(F)F)c2)sc2nc(-c3ccccc3)cn12,1%[59 µM],-15%,·,-2%,26%[57 µM],6%
CCC1=NN(C(=O)c2ccc(Br)cc2)C(O)(c2ccccc2)C1 (stereo not given),18%,9%,-29%,-32%,18%,50µM*
C=C[C@]1(C)C[C@@H](OC(=O)CO)[C@]2(C)C(C)CC[C@]3(CCC(=O)[C@H]32)[C@@H](C)[C@@H]1O (stereo not given in full),·,-5%,·,·,·,·
CC1CC(C)(C)NC(=S)N1CCCC(=O)NCCc1ccc(Cl)cc1 (stereo not given),-28%,-3%,7%,-9%,34%,-15%
CN(C)CCN1C(=O)C(=O)/C(=C(/O)c2ccc(S(=O)(=O)N3CCOCC3)cc2)C1c1ccccc1 (stereo not given),-5%,11%,7%,-20%,12%,-2%
Oc1ccc2ccccc2c1/C=N/Nc1ccccc1,7.1µM*,36%,?,50µM*,-57%,-35%
COc1ccc(NC(=O)C/C(C)=N/NC(=O)C(=O)NC2CCCCC2)c(OC)c1,16µM*,2%,·,-5%,39%,-14%
O=C(CSc1ccc(Br)c2cccc(Cl)c12)Nc1ccc(S(=O)(=O)Nc2nccs2)cc1,32µM*,0%,-16%,?,-12%,-38%
COc1cc(N=Nc2ccc(C)cc2S(N)(=O)=O)c(C)cc1N,·,?,·,6.3µM*,20µM*,·
O=C(NCc1ccccc1)C(=O)NCC(c1cccnc1)N1CCN(c2ccccc2)CC1 (stereo not given),3%[59 µM],14%,·,27%,85%,-7%
CCOc1ccc(NC(=O)C2CCCN(S(=O)(=O)c3ccc4[nH]c(=O)ccc4c3)C2)cc1 (stereo not given),-8%[59 µM],1%,·,50µM*!,6%,-24%
CC(C)OCCCNC(=O)Cc1ccc(NC(=O)N2CCCCc3ccccc32)cc1,14%[59 µM],-10%,·,-17%,-3%,-6%
COc1ccccc1C(=O)c1cn(CC(=O)Nc2ccccc2F)c2nc(C)ccc2c1=O,1%[59 µM],0%,·,-26%,14%,-5%
CCCCCOc1ccc(NC(=O)C(=O)NCCCn2ccnc2)cc1,0%[12.7 µM],-4%,·,-27%,19%,-7%
Cc1cc(C)n(Cc2n[nH]c(=S)n2Cc2ccccc2)n1,16µM*,-1%,-3%,22µM*,44%,-5%
CCOc1ccc(NC(=S)NCCCN2CCN(c3ccc(OC)cc3)CC2)cc1,40µM*,16%,·,?,-5%,35µM*
CCCc1nc2c(sc3nc4c(cc32)COC(C)(C)C4)c(=O)o1,22µM*,2%,5%,-4%,43%,?
